# Source: PubChem BioAssay (National Center for Advancing Translational Sciences (NCATS))
# SMN2 splice enh: qHTS Assay for Enhancers of SMN2 Splice Variant Expression | HEK293 SMN2-luciferase splicing reporter, luminescence, 30-36 h | 210,000 tested, 2.8% active | Potency, µM (top dose mostly 46.1 µM), inactives show top-dose activity change, positive = activation, hits mostly activators; note: % of control where 0% means no effect; nearly all actives have a fitted effect of over 55% in size
#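 HEK293 cells carry an SMN2 minigene-luciferase reporter in which exon 7 inclusion puts luciferase in frame. Cells were seeded at 2000 cells/well, attached for 10-12 hours, then exposed to compounds for 30-36 hours at 37C before ONE-Glo luminescence.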
# Rab9 promoter act: qHTS Assay for Rab9 Promoter Activators | Huh7 Rab9 promoter-luciferase reporter, luminescence, 24 h | Potency, µM (doses to about 9.22 µM), without a hit: at the highest dose activation, negative = inhibition, usual class: activators | 320,000 tested, 2.8% active | AID 485297, 2010; note: % of control where 0% means no effect; nearly all actives have a fitted effect of over 60% in size
#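 Rab9 promoter-driven luciferase in stably transfected Huh7 cells; 1500 cells/well rested 2 h, exposed to compound in DMSO for 24 h at 37 °C, 5% CO2. Luminescence read 10 min after adding luciferase reagent at ambient temperature.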
# NPC1 promoter act: qHTS Assay for NPC1 Promoter Activators; Potency, µM (highest dose often 9.22 µM), inactives show at the highest dose activation, actives largely listed as activators; 320,000 tested, 2.4% active; Huh7 NPC1 promoter luciferase reporter, 24 h; note: % of control where 0% means no effect; nearly all actives have a fitted effect of over 60% in size
#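 NPC1 promoter–luciferase Huh7 cells; 24 h compound; luminescence.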
# ELG1 DNA repair: qHTS screen for small molecules that inhibit ELG1-dependent DNA repair in human embryonic kidney (HEK293T) cells expressing luciferase-tagged ELG1; 330,000 tested, 2.3% active; HEK293T ELG1-luciferase reporter, luminescence, 16 h; DNA damage induced by 5-fluorouridine; Potency, µM (highest dose often 46.1 µM), for the others: at the highest dose activity change, negative = inhibition, most hits filed as inhibitors; AID 504467, 2011; note: % is set by controls: 0 for no effect and ±100 for the full control effect; nearly all actives have a fitted effect of over 55% in size
#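 Reporter activity after DNA damage by 5-fluorouridine is monitored. Compound-treated cells incubate 16 hr at 37 °C, then ONE-Glo is added for 30 min before luminescence reading.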
# ELG1 genotox: qHTS screen for small molecules that induce genotoxicity in human embryonic kidney (HEK293T) cells expressing luciferase-tagged ELG1; 330,000 tested, 1.3% active; Potency, µM (doses to about 46 µM), inactives show at the highest dose activity change, positive = activation, hits mostly activators; HEK293T ELG1-luciferase reporter, luminescence, 16 h; note: % of control where 0% means no effect; nearly all actives have a fitted effect of over 60% in size
#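 After overnight (16 hr) compound treatment at 37 °C, ELG1-luciferase HEK293T cells were lysed with ONE-Glo; luminescence quantified 30 min later at room temperature.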
# FLuc modulator: qHTS profiling assay for firefly luciferase inhibitor/activator using purifed enzyme and Km concentrations of substrates (counterscreen for miR-21 project); Luciferin 4-monooxygenase (Photinus pyralis), P08659; 360,000 tested, 6.9% active; AID 588342, 2011; purified FLuc, Km substrates, luminescence inhibition; Potency, µM (doses to about 57.5 µM), for the others: top-dose activity change, negative = inhibition, most hits filed as inhibitors;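 note: plate controls were vehicle for no effect and reference inhibitor for full effect; nearly all actives have a fitted effect of over 55% in size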
# Target sequence (P08659 whole entry, looked up): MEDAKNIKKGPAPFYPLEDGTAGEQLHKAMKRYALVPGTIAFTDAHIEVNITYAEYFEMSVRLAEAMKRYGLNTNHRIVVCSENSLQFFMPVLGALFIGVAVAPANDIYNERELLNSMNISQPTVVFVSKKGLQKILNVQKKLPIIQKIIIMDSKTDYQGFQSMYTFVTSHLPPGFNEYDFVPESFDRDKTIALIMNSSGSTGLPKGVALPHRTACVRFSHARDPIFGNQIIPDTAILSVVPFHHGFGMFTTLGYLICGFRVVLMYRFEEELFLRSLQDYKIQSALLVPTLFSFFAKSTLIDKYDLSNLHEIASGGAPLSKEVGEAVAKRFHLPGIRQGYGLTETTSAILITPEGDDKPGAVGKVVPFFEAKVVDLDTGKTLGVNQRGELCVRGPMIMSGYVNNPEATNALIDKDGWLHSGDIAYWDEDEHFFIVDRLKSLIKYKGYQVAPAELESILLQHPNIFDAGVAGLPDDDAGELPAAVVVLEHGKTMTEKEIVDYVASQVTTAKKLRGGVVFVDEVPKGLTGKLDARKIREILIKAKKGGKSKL
#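 Purified P. pyralis luciferase (10nM final) with 10uM D-luciferin and 10uM ATP (Km levels) in 50mM Tris acetate pH 7.5, 10mM Mg acetate, 0.01% Tween-20, 0.05% BSA; qHTS 6-point titration, ~60 µM downward; luminescence read.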
# Starred values were filed as active, the others as inactive; ? = inconclusive; / = not tested or not shown; [ ] = another dose, or the depositor's remark. In the library only some 9.4% were active in any assay of this set; here they are far more common. Calls come from the whole dose curve; as a rule, active = well fitted curve in the direction sought with a large enough effect; inconclusive = small, poorly fitted or top-dose-only effect, or another doubt; inactive = no such curve, though single readings can be large; an effect the other way counts as inactive or inconclusive. Potency is the fitted concentration of half-maximal effect.
SMILES,SMN2 splice enh,Rab9 promoter act,NPC1 promoter act,ELG1 DNA repair,ELG1 genotox,FLuc modulator
O=C(NC1CCCCC1)C(c1cccnc1)N(C(=O)CCl)c1ccc(F)cc1 (centres undefined),-17.4%[1.84 µM],-36.6%,-37.4%,20.6µM*,-13.3%,3.4%
CCOC(=O)Cc1csc(NC(=S)NC(=O)c2ccc(F)cc2)n1,-6.9%,4.6%,-1.5%,18.1%,-0.6%,?
CCc1ccc(C(=O)Nc2cc(C)ccc2F)s1,?,23.4%,0.1%,?,21.5%,19µM*
O=C1C2C3C=CC(C3)C2C(=O)N1c1ccc(-c2nc3ccccc3o2)cc1 (centres undefined),12.6µM*,1.41µM*,1.41µM*,?,1.84µM*,2.69µM*
CC(C)(C)c1ccc(-c2nnc3sc(-c4ccccn4)nn23)cc1,-14.2%,?,27.6%,?,?,9.53µM*
COc1cccc(C(=O)Nc2sc3c(c2C#N)CCN(C(C)=O)C3)c1,-26.5%,0.2%,-27.4%,9.2%,?,15.1µM*
COc1ccc(OCCC(=O)OCC(=O)NCc2ccccc2OC)cc1,/,2.0%,-0.2%,3.6%,1.8%,-2.4%
COc1cccc(-c2cc(C(=O)NCC3CCCO3)c3cc(Br)cc(C)c3n2)c1 (centres undefined),/,5.5%,-7.3%,12.3%,?,2.69µM*
CCc1ccc(-c2nc(SCC(=O)N(CCOC)c3c(N)n(Cc4ccccc4)c(=O)[nH]c3=O)n[nH]2)cc1,/,12.9%,-0.1%,14.4%,9.8%,2.69µM*
O=C(CCc1nnc2n(Cc3ccc(F)cc3)c(=O)c3ccccc3n12)NCCN1CCOCC1,/,6.0%,-5.6%,9.1%,4.4%,0.5%
Cc1nc2cc(-c3ccc(Cl)cc3)nn2c(C)c1CCC(=O)NC(C)c1ccc2c(c1)OCCO2 (centres undefined),-72.8%,-2.9%,5.3%,?,-8.5%,15.1µM*
CCCOc1cccc(-c2cc(C(=O)NNC(=S)NCC)c3ccccc3n2)c1,21.4%,?,21.0%,17.5%,27.0%,0.757µM*
CC(C)Oc1ccc(C(=O)N(Cc2ccc(N(C)C)cc2)C2CCS(=O)(=O)C2)cc1 (centres undefined),-0.9%,/,/,/,/,-0.5%
COc1cc(/C=N/NC(=O)c2ccccn2)ccc1OC(=O)c1cccs1,/,21.0%,?,0.0%,?,13.5µM*
COc1cc(C(=O)Nc2cc(C)c(O)c(-c3nc4ccccc4s3)c2)cc(OC)c1OC,13.5%,/,/,/,/,-10.8%
Cc1ccc(NC(=O)Nc2ccc3c(c2)CCC3)c(C)c1,/,7.9%,-1.6%,22.4%,8.3%,4.0%
CCc1nc(SCC(=O)Nc2ccc(N(C)C)cc2)n[nH]1,/,28.5%,17.3%,11.5%,0.7%,-4.5%
C=CC1=C2C=C(C3CC3)N(CCCOC(C)C)C=C2C(=O)C(C)(OC(=O)c2ccco2)C1=O (centres undefined),0.3%[9.22 µM],/,/,/,/,/
O=C1C(Nc2ccccc2)=C(N2CCCCC2)C(=O)c2ccccc21,-57.8%,-26.5%,-38.0%,?,-0.9%,-9.2%
Cc1ccc(SC[C@H](c2ccccc2)N2CCN(CCc3ccccc3)CCC2=O)cc1,/,-1.9%,8.8%,22.6%,-4.3%,26.9µM*
C/C=C/c1ccc(OCC(=O)OCc2csc(Nc3ccc(C)cc3)n2)c(OC)c1,11.2µM*,?,?,?,13.2%,12µM*
COc1ccc(-c2nc3c(c4c2C[C@H](c2ccccc2)OC4)CN(S(=O)(=O)c2ccc(NC(C)=O)cc2)CC3)c(C)c1,1.8%[9.22 µM],/,/,/,/,/
Cc1ccc2nc(C(C)O)[nH]c2c1 (centres undefined),2.0%,-3.9%,7.7%,9.9%,-0.2%,-8.2%
CCc1ccc(CNC(=O)c2cccc(-n3cnc4cccnc43)c2C)cc1,/,/,/,/,/,3.9%
COc1ccc(Cl)cc1NC(=O)Cn1c2ncccc2c(=O)n1-c1ccc(C)c(C)c1,/,/,/,/,/,-4.1%
SMILES,SMN2 splice enh,Rab9 promoter act,NPC1 promoter act,ELG1 DNA repair,ELG1 genotox,FLuc modulator
COc1ccc([C@@H]2[C@@H](C(=O)C(C)(C)C)N3N=Cc4ccccc4[C@@H]3C23C(=O)OC(C)(C)OC3=O)cc1OC,13.9%,6.9%,-2.3%,2.9%,0.4%,1.8%
O=C(NCC1CCCO1)c1cc(-c2ccncc2)nc2ccc(S(=O)(=O)N3CCOCC3)cc12 (centres undefined),-0.3%,-14.3%,-0.6%,-4.1%,1.6%,1.3%
COc1ccc(C(=O)c2cnc(/N=C/N(C)C)s2)cc1,?,25.8%,13.4%,?,11.3%,?
COC(=O)c1ccccc1NC(=O)C1CCCN(C(=O)c2cnn(-c3ccc(F)cc3)c2-n2cccc2)C1 (centres undefined),/,/,/,/,/,-10.7%
Cc1cccc(N2CCN(C(=O)CCS(=O)(=O)c3ccc4c(c3)CC(=O)N4C)CC2C)c1 (centres undefined),/,/,/,/,/,3.8%
Cc1cc2nc(-c3ccc(=O)[nH]c3)n(C)c2cc1C,/,11.7%,5.4%,25.6%,10.0%,16.9µM*
Cc1ccc(C(=O)N/C(=C/c2ccco2)C(=O)NCCc2c[nH]c3ccccc23)cc1,6.2%,-3.0%,-1.3%,-25.1%,1.9%,15.1µM*
Cn1nc(-c2ccc(N3CCOCC3)c(NS(=O)(=O)c3ccccc3)c2)c2ccccc2c1=O,?,-3.0%,-7.8%,?,13µM*,9.0%
CCOc1ccc(S(=O)(=O)Nc2nc3ccccc3nc2Nc2ccc(N3CCOCC3)cc2)cc1,-1.9%,-4.5%,-2.6%,-5.8%,-4.3%,10.7µM*
C/C(=N\Nc1ccccc1C)c1cccnc1,/,3.8%,2.0%,-6.6%,10.8%,16.9µM*
CCOc1ccc2nc(NC(=O)Cc3cccs3)sc2c1,?,?,?,?,?,12µM*
COc1ccc(-n2nc(C(=O)NCC(=O)N3CCN(c4ccccn4)CC3)c3ccccc3c2=O)cc1,?,?,?,?,1.6%,1.2µM*
COc1cccc(-c2nc3ccccc3s2)c1O,7.08µM*,?,?,?,1.46µM*,0.338µM*
Cc1csc(NC(=O)/C=C/c2ccc3c(c2)OCO3)n1,12.6µM*,?,-1.0%,?,2.91µM*,0.953µM*
c1cnc(N2CCN(Cc3ccc4c(c3)OCO4)CC2)nc1,-10.9%,2.5%[46.1 µM],8.2%[46.1 µM],-4.8%,3.6%,4.3%
CC1CCc2[nH]c3ccc(C(=O)NCC4CCCO4)cc3c2C1 (centres undefined),/,?,23.3%,?,7.9%,9.53µM*
Cn1cccc1C(=O)N1CCC[C@@]2(CCN(C(c3ccccc3)c3ccccc3)C2)C1,-17.2%,/,/,/,/,/
CN(C)CCn1c(CO)nc2c1c(=O)n(C)c(=O)n2C,-6.9%[9.22 µM],/,/,/,/,/
